# PubChem BioAssay
# Activity calls are given as the source filed them.
# Key:
# [1] = binders of probe aFSTL3 on microarray, primary screen, stem cell growth factor project, biochemical, small-molecule microarray, fluorescence 635/667 (AID 1064); conditions: higher = more signal;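 further: measures binding of the biotinylated anti-FSTL3 antibody to printed compounds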
# [2] = binders from COS7 lysate, DM2A8 probe, primary screen, torsin A project, cell lysate, small-molecule microarray, fluorescence 635/667 (AID 1065); conditions: higher = more signal, COS7 lysate expressing mutant human TOR1A
# [3] = binders of probe aFGF2 on microarray, primary screen, stem cell growth factor project, biochemical, small-molecule microarray, fluorescence 635/667 (AID 1067); conditions: higher = more signal;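 further: measures binding of biotinylated aFGF2 protein to printed compounds on slides; z-score merges feature fluorescence and signal-to-noise across triplicate slides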
# [4] = binders of probe aFGF10 on microarray, primary screen, stem cell growth factor project, biochemical, small-molecule microarray, fluorescence 635/667 (AID 1071); conditions: higher = more signal;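 further: score merges 667 nm spot intensity and signal to noise from triplicate slides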
# [5] = molecular target: Neurogenic locus notch homolog protein 2 (Homo sapiens) (UniProt Q04721); experiment: Notch2 binders on small-molecule microarrays, primary screen, biochemical, small-molecule microarray, 635 nm fluorescence, stem cell growth factors (AID 1073); conditions: Notch2 binding, higher = more signal
# [6] = molecular target: Pro-neuregulin-1, membrane-bound isoform (Homo sapiens) (UniProt Q02297); experiment: NRG1 binders on small-molecule microarrays, primary screen, psychiatric disease protein project, biochemical, small-molecule microarray, fluorescence 635/667 (AID 1075); conditions: NRG1 binding, 635 nm fluorescence, higher = more signal;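 further: score combines 667 nm spot fluorescence with signal to noise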
# [7] = test system: Neuregulin-1 EGF-like domain; experiment: binders of neuregulin-1 EGF-like domain, primary screen, biochemical, small-molecule microarray, 635 nm fluorescence (AID 1081); conditions: small-molecule microarray binding, higher = more signal;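 further: binding of the protein to compounds printed on small-molecule microarray slides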
# [8] = FRG1 promoter luciferase signal modulators, primary screen, FRG1 inhibition for FSHD, cell-based, C2C12 myotubes, firefly/Renilla luciferase, luminescence (AID 1084); conditions: higher = more signal, called active from +8 up or from −8 down
# [9] = binders of probe aFST on microarray, primary screen, stem cell growth factor project, biochemical, small-molecule microarray, fluorescence 635/667 (AID 1086); conditions: higher = more signal;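 further: score merges 667 nm fluorescence with signal-to-noise of each printed compound spot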
# [10] = binders of probe aHhip on microarray, primary screen, stem cell growth factor project, biochemical, small-molecule microarray, fluorescence 635/667 (AID 1087); conditions: higher = more signal;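 further: score merges spot fluorescence at 667nm with spot signal to noise ratio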
# [11] = test system: PRMT1 (protein arginine N-methyltransferase 1); experiment: PRMT1 binders on small-molecule microarrays, primary screen, biochemical, small-molecule microarray, 635 nm fluorescence (AID 1088); conditions: small-molecule microarray binding, higher = more signal;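 further: binding of Prmt1 protein to compounds spotted on small-molecule microarray slides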
# [12] = yeast growth modulation, basal conditions, primary screen, YJM789 clinical isolate, OD600, 24 h (AID 1089);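 further: growth of clinical yeast isolate S. cerevisiae YJM 789 seeded 1000 cells per well; test concentration not given here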; conditions: S. cerevisiae YJM789 growth, higher = more signal, called active from +8 up or from −8 down
# [13] = fission yeast growth modulation, primary screen, strain 972, OD600, 24 h, no modulator (AID 1090);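 further: basal condition with compound alone and no growth modifier present; test concentration not given here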; conditions: S. pombe 972 growth, higher = more signal, called active from +8 up or from −8 down
# [14] = S. cerevisiae growth modulation with rapamycin, primary screen, strain BY4716, OD600, 96 h (AID 1091); conditions: higher = more signal, called active from +8 up or from −8 down; further: test concentration not given here
# [15] = molecular target: Torsin-1A-interacting protein 2 (Homo sapiens) (UniProt Q8NFQ8); experiment: LULL1 binders on small-molecule microarray, primary screen, cell lysate, human LULL1 lysate, 635/667 nm fluorescence (AID 1092); conditions: hLULL1 lysate binding, 635 nm fluorescence, higher = more signal;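 further: probe is lysate of COS7 cells overexpressing human LULL1; score merges per-feature 667 nm fluorescence with signal-to-noise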
# [16] = E. coli growth modulation, two-sided OD650, primary screen, E. coli filamentation project, strain DRC41, 24 h (AID 1093); conditions: OD650, 24 h, higher = more signal, called active from +8 up or from −8 down;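 further: MC1000 strain lacking acrAB efflux and sulA so SOS filamentation is blocked; test concentration not given here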
# [17] = small-molecule microarray binders of probe aLefty2, primary screen, biochemical, biotinylated probe, 635/667 nm fluorescence (AID 1094); conditions: higher = more signal;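 further: score merges spot fluorescence near 667 nm with spot signal-to-noise ratio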
# [18] = test system: Noggin (protein binding on small-molecule microarray); experiment: Noggin binders on small-molecule microarray, primary screen, biochemical, 635/667 nm fluorescence (AID 1095); conditions: 635 nm fluorescence, higher = more signal;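 further: score merges 667 nm feature fluorescence with signal to noise over triplicate slides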
# [19] = molecular target: Neurogenic locus notch homolog protein 3 (Homo sapiens) (UniProt Q9UM47); experiment: NOTCH3 binders on small-molecule microarray, primary screen, biochemical, 635/667 nm fluorescence (AID 1096); conditions: NOTCH3 binding, 635 nm fluorescence, higher = more signal
# [20] = small-molecule microarray binders of probe aEGFR, primary screen, biochemical, biotinylated probe, 635/667 nm fluorescence (AID 1097); conditions: higher = more signal;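 further: probe is a biotinylated anti-EGFR antibody binding compounds printed on slides; score combines fluorescence near 667 nm and signal to noise of each spot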
# Neurogenic locus notch homolog protein 2 (Homo sapiens), sequence (Q04721 whole entry, looked up, canonical isoform): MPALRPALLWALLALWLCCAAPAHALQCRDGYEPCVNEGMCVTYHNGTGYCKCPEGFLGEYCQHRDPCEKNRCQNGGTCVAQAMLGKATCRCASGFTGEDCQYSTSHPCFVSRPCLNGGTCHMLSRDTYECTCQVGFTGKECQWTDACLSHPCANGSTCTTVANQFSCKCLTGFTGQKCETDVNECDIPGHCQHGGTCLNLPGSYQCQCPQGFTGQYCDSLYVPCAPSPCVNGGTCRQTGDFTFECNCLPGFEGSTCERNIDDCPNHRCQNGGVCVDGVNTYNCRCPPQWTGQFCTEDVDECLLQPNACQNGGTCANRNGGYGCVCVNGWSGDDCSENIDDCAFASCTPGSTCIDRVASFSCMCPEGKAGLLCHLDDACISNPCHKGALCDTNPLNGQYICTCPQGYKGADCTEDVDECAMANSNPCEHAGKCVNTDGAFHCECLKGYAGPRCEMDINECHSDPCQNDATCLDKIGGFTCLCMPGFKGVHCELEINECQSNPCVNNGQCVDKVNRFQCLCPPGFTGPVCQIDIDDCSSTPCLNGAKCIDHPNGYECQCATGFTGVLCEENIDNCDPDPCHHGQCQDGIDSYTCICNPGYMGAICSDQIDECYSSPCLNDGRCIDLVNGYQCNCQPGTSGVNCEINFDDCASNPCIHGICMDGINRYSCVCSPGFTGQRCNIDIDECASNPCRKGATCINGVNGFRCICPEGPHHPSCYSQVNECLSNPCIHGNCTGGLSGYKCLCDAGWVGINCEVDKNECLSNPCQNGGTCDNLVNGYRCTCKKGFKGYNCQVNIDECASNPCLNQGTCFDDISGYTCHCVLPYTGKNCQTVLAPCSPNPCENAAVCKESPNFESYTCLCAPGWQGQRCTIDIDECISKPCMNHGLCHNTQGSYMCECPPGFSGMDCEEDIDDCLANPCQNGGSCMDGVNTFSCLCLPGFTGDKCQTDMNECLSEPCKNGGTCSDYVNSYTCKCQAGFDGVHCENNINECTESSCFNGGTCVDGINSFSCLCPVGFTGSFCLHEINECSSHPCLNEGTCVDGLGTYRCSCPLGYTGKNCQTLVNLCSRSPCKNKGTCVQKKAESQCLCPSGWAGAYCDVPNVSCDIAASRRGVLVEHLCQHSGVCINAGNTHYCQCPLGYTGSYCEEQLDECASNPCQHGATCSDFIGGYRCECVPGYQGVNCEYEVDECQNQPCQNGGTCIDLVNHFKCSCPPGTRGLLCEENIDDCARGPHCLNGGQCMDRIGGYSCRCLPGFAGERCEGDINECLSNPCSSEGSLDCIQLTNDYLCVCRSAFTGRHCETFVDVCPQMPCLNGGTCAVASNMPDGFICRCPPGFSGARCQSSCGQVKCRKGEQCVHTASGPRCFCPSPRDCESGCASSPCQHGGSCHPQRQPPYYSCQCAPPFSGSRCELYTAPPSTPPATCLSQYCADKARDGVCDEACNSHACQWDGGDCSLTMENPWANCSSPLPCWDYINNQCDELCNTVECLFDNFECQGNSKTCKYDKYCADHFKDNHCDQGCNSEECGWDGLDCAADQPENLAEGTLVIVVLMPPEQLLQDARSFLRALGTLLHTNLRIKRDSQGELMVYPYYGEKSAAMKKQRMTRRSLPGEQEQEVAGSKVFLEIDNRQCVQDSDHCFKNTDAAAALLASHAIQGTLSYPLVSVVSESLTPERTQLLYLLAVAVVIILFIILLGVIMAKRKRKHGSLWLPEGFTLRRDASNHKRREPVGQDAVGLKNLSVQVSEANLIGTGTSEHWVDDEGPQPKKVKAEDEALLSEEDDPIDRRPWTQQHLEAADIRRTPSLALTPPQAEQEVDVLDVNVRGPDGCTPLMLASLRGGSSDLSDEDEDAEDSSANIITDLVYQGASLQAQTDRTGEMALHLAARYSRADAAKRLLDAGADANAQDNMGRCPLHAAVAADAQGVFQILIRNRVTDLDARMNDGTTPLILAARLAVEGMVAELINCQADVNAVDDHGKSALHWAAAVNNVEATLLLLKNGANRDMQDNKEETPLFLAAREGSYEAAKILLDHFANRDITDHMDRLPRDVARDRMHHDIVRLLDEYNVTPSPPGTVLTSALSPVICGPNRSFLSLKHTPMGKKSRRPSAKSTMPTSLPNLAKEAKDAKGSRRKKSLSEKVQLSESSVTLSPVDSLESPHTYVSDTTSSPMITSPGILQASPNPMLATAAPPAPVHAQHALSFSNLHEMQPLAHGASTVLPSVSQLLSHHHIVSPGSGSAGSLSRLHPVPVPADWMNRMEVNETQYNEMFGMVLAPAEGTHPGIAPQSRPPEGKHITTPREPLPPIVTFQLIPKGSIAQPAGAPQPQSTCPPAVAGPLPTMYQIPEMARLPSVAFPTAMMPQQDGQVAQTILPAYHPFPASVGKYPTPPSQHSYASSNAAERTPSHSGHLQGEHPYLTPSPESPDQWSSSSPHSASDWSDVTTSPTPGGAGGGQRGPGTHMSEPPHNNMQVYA
# Torsin-1A-interacting protein 2 (Homo sapiens), sequence (Q8NFQ8 whole entry, looked up): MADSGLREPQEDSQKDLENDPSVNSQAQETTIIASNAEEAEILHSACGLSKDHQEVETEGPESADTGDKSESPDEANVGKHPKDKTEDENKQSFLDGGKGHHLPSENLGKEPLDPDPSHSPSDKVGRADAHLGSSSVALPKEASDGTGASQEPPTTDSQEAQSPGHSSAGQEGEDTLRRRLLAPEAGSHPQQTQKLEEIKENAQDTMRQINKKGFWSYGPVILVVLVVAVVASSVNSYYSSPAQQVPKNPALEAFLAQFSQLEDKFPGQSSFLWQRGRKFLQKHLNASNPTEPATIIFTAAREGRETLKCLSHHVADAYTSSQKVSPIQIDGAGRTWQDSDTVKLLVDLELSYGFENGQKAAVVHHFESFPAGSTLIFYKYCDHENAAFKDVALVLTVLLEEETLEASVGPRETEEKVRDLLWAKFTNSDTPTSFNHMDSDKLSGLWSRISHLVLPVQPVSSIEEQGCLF
# Pro-neuregulin-1, membrane-bound isoform (Homo sapiens), sequence (Q02297 whole entry, looked up, the tested form may be a part, canonical isoform): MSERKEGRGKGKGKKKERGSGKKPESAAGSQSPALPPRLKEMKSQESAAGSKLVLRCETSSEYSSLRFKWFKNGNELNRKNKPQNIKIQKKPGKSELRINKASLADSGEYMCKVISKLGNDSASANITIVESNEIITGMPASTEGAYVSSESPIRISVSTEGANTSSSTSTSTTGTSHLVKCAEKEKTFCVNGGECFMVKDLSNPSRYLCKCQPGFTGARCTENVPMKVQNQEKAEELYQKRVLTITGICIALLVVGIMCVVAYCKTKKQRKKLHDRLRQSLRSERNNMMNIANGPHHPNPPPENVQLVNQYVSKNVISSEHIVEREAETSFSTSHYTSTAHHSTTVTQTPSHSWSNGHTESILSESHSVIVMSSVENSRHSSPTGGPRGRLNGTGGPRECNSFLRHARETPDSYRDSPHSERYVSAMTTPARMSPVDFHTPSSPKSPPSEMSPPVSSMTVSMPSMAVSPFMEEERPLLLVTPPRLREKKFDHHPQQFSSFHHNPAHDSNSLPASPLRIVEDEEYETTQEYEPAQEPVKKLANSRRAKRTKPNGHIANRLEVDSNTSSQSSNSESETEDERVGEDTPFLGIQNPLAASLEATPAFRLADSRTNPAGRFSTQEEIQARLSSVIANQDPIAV
SMILES,composite z-score [1],composite z-score [2],composite z-score [3],composite z-score [4],composite z-score [5],composite z-score [6],composite z-score [7],z-score [8],composite z-score [9],composite z-score [10],composite z-score [11],z-score [12],z-score [13],z-score [14],composite z-score [15],z-score [16],composite z-score [17],composite z-score [18],composite z-score [19],composite z-score [20]
COc1ccc(CCNC(=O)[C@@H]2c3ccccc3C(=O)N(C(C)C)[C@H]2c2ccc(CO)cc2)cc1,1.42,-0.489,-0.142,-0.92,-1.48,0.0203,0.209,-1.15 (inactive),-0.36,-0.379,-0.592,0.342 (inactive),-0.264 (inactive),-0.0884 (inactive),2.05,1.39 (inactive),0.0129,-1.3,-2.01,-0.238
O=C1NC(=O)C2C1C=CC(C(O)c1ccc(F)cc1)N2Nc1ccc(Cl)cc1Cl (stereo not given),0.848,-0.335,0.103,0.336,0.916,1.8,0.885,-0.068 (inactive),0.0708,-0.374,0.589,-25.3 (active),-7.26 (inactive),-0.0449 (inactive),3.02,-1.3 (inactive),0.096,-0.749,0.14,-0.123
O=C1C2C=CC(C(O)c3ccccn3)N(Nc3ccc([N+](=O)[O-])cc3)C2C(=O)N1c1ccccc1 (stereo not given),0.0747,0.369,0.0447,0.794,1.33,1.82,1.31,0.678 (inactive),0.512,-0.0645,0.379,-0.931 (inactive),0.587 (inactive),-0.622 (inactive),1.12,-1.36 (inactive),-0.248,-0.493,0.772,-0.047
C=CC[C@]1(C(=O)NCC(O)CO)N=C(c2ccc(OCCCO)cc2)O[C@H]1c1ccccc1CN=[N+]=[N-] (stereo not given in full),1,1.23,-0.0316,0.36,-0.757,0.323,1.23,-0.27 (inactive),0.267,0.189,1.01,-0.0604 (inactive),-0.234 (inactive),-0.83 (inactive),3.51,0.384 (inactive),0.239,-0.62,-0.922,-0.0828
CCCC1(C(=O)OC)C=C2C(=C(C(C)C)C(=O)C2C)CN1 (stereo not given),0.578,-0.241,-0.133,-0.397,-0.052,0.688,-0.15,1.89 (inactive),-0.0967,-0.0645,-1.32,0.128 (inactive),0.0695 (inactive),0.767 (inactive),0.268,-1.24 (inactive),0.115,-0.797,-0.493,-0.146
COC(=O)c1c2oc(c1C(=O)OC)C(=O)N[C@H](Cc1ccccc1)Cn1cc(nn1)C1(CCCCC1)NC(=O)N[C@H](CO)CC2,-0.194,0.112,-0.0561,0.399,-0.0222,0.657,0.647,-1.12 (inactive),-0.259,-0.0102,0.286,1.92 (inactive),-0.261 (inactive),-0.691 (inactive),1.46,2.01 (inactive),-0.124,0.292,-0.147,-0.158
COC(=O)[C@@]1(Cc2ccc(F)cc2)[C@H]2c3cc(C(=O)N(C)C)n(Cc4ccsc4Br)c3C[C@H]2CN1C(=O)c1ccccc1,2.25,-0.3,0.915,1.01,1.83,1.88,0.529,1.94 (inactive),2.68,3.87,-0.291,0.232 (inactive),0.168 (inactive),1.37 (inactive),3.64,-1.32 (inactive),1.38,-0.322,1.08,1.06
C=C(CCCC)C(=O)CC[C@@H](OC(C)=O)c1ccc(OCCO)cc1,0.0324,1.11,-0.0909,1.01,-0.626,0.409,1.02,-0.0798 (inactive),0.0685,-0.134,1.01,-1.58 (inactive),-2.48 (inactive),-0.679 (inactive),0.742,0.44 (inactive),-0.178,1.53,1.13,-0.216
CCCC[C@@H](O)C1=C(C)Cn2c(=O)n(-c3ccccc3)c(=O)n2[C@H]1CO,-0.571,-0.0827,-0.092,0.361,-0.362,-0.773,-0.151,-0.755 (inactive),-0.378,0.0053,-0.23,-1.43 (inactive),-1.39 (inactive),-0.846 (inactive),-0.249,2.53 (inactive),-0.218,-0.0422,-0.839,-0.0517
COCCOC(=O)N1C(=O)[C@@]2(c3cc(C#CC4=CCCCC4)ccc31)[C@H](C(=O)N1CCCCCCC1)[C@H]1C(=O)O[C@H](c3ccccc3)[C@H](c3ccccc3)N1[C@@H]2c1ccccc1OCCO,2.57,0.571,0.0328,0.271,1.08,1.11,1.18,0.927 (inactive),2.04,0.33,1.55,1.01 (inactive),-1.22 (inactive),1.98 (inactive),3.02,0.87 (inactive),1.15,1.5,1.06,0.417
